# Assay outcomes: PubChem, National Center for Advancing Translational Sciences (NCATS)
# L3MBTL1 block: inhibitors of human L3MBTL1; Potency, µM (top dose mostly 57.1 µM), without a hit: at the top dose activity, negative = inhibition, most hits filed as inhibitors; AID 485360; 0.66% of 230,000 active; Q9Y468; AlphaScreen L3MBTL1–H3K9me1 peptide binding; further: potency means the concentration at half of the fitted maximal effect; on the % scale 0 is the no-effect control and ±100 the full control effect; nearly all actives have a fitted effect of over 60% in size
#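 AlphaScreen assay: L3MBTL1 (50 nM final) was preincubated 30 min at room temperature with biotinylated H3(1-15)K9me1 peptide (75 nM final), then 30 min with library compounds; streptavidin donor and nickel chelate acceptor beads (10 ug/mL final) added, 30 min dark.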
# HP1b binding inh: HP1-beta chromodomain-methylated histone interaction inhibition. AlphaScreen HP1-beta / biotin-H3K9me3 peptide binding. Potency, µM (doses to about 114 µM), inactives show at the top dose activity change, negative = inhibition, most hits filed as inhibitors. 0.56% of 390,000 active. AID 540317; further: potency means the concentration at half of the fitted maximal effect; nearly all actives have a fitted effect of over 70% in size
#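 AlphaScreen: HP1-beta (50 nM) preformed 30 min with biotin-H3(1-18)K9me3 peptide (50 nM) in PBS pH 7.4, 0.01% Tween-20. Compound added for 30 min at RT, then streptavidin donor/nickel chelate acceptor beads (10 ug/mL) for 30 min.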
# G9a inh-1: G9a (human) methyltransferase inhibition | AID 504332 | Potency, µM (highest dose often 102 µM), without a hit: top-dose activity, negative = inhibition, most hits filed as inhibitors | 8.8% of 350,000 active | G9a H3K9 monomethylation, AlphaScreen, 2 h | Q96KQ7; further: potency means the concentration at half of the fitted maximal effect; on the % scale 0 is the no-effect control and ±100 the full control effect; nearly all actives have a fitted effect of over 75% in size
#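 Compounds were preincubated with 20 nM G9a for 15 min, after which biotinylated H3K9 peptide (500 nM) and SAM (20 uM) started a 2 h room-temperature reaction. Monomethylated product was quantified by antibody-based AlphaScreen chemiluminescence.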
# JMJD2A Tudor inh: JMJD2A Tudor domain (human) inhibition | AlphaScreen JMJD2A-Tudor / H3K4me3 peptide binding | 4.4% of 390,000 active | O75164 | Potency, µM (top dose mostly 114 µM), for inactives: at the highest dose activity change, negative = inhibition, actives largely listed as inhibitors; further: potency means the concentration at half of the fitted maximal effect; on the % scale 0 is the no-effect control and ±100 the full control effect; nearly all actives have a fitted effect of over 50% in size
# Target sequence (O75164 whole entry, looked up, the tested form may be a part): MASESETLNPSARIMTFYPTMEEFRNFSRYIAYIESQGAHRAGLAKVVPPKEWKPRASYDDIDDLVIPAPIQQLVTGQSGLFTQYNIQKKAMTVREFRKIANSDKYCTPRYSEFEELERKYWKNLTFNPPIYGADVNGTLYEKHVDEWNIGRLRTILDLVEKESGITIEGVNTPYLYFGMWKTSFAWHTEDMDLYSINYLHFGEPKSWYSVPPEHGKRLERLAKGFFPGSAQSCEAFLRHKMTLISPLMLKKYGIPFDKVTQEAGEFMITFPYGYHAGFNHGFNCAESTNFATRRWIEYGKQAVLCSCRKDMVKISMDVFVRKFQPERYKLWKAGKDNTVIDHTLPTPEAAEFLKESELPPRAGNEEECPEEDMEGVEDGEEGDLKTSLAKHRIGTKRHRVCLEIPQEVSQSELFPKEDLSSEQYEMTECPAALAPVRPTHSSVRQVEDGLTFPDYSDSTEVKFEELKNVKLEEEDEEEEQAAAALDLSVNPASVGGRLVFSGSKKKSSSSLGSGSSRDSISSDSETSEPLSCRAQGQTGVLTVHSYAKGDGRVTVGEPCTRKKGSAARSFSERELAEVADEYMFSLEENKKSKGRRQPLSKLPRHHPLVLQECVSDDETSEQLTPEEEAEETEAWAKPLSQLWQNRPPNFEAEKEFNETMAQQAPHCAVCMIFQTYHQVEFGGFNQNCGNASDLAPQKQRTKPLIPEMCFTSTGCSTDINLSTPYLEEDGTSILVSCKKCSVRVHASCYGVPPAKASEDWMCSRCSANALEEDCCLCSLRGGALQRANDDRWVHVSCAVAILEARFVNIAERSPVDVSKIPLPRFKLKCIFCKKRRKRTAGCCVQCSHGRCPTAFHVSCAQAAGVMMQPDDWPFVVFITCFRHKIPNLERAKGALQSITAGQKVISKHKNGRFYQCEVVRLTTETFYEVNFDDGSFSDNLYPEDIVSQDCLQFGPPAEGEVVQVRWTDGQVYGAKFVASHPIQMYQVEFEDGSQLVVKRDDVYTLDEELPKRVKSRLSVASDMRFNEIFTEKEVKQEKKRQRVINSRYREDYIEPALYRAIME
# BAZ2B inh: inhibitors of human BAZ2B bromodomain | AlphaScreen BAZ2B-H3K14Ac peptide displacement | Potency, µM (series often up to 114 µM), for inactives: at the top dose activity change, negative = inhibition, actives largely listed as inhibitors | 4.4% of 360,000 active | AID 504333; further: potency means the concentration at half of the fitted maximal effect; on the % scale 0 is the no-effect control and ±100 the full control effect; nearly all actives have a fitted effect of over 60% in size
#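 In this displacement format the biotinylated H3(5-23) peptide acetylated at Lys14 serves as ligand at 50 nM, with BAZ2B at 50 nM in PBS pH 7.4 containing 0.01% Tween-20. Donor and acceptor beads are 10 ug/mL final.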
# GLS inhibitor: inhibitors of human glutaminase (GLS) | Potency, µM (doses to about 45.5 µM), inactives show at the highest dose activity change, negative = inhibition, usual class: inhibitors | O94925 | 0.21% of 410,000 active | GLS enzymatic activity, qHTS titration; further: potency means the concentration at half of the fitted maximal effect; on the % scale 0 is the no-effect control and ±100 the full control effect
#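 Glutamate formation by hKGA was monitored fluorometrically using coupled glutamate oxidase, HRP and Amplex Red. Substrate was added as 1 mM L-glutamine solution; incubation was 30 min at RT after an initial read.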
# JMJD2E inh: JMJD2E (human) demethylase inhibition, confirmation | Potency, µM (doses to about 56.8 µM), for the others: at the top dose activity change, negative = inhibition, hits mostly inhibitors | Recombinant JMJD2E, FDH-coupled NADH fluorescence (FDH is formaldehyde dehydrogenase) | AID 2677 | shares compounds with JMJD2A Tudor inh | 93% of 140 active
# FDH inh: counter-screen for JMJD2E inhibitors: Pseudomonas putida formaldehyde dehydrogenase; shares compounds with JMJD2A Tudor inh; FDH enzyme assay, NADH fluorescence kinetic; Potency, µM (top dose mostly 56.7 µM), for inactives: at the highest dose activity, negative = inhibition, most hits filed as inhibitors; 10% of 140 active; AID 2680
# JMJD2E MALDI inh: inhibitors of human JMJD2E demethylase | Potency, µM, most hits filed as inhibitors | recombinant JMJD2E demethylation, MALDI-TOF-MS | AID 2688 | shares compounds with JMJD2A Tudor inh | 90% of 45 active;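 active means compounds whose IC50 for blocking JMJD2E demethylation is below 100 µM; inconclusive means dose dependent effect but IC50 above 100 µM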
# G9a inh-2: inhibits human G9a histone lysine methyltransferase, hit confirmation; shares compounds with JMJD2A Tudor inh; Potency, µM, usual class: inhibitors; AID 588344; 89% of 370 active; G9a H3K9 monomethylation, AlphaScreen, 2 h; further: potency means the concentration at half of the fitted maximal effect; nearly all actives have a fitted effect of over 65% in size
# RGS4 inh: confirmation of human RGS4 inhibitors; shares compounds with JMJD2A Tudor inh; RGS4 GAP activity, Transcreener GDP fluorescence polarization; Potency, µM, usual class: inhibitors; 80% of 25 active; AID 602388
# An asterisk follows results filed as active; ? = inconclusive; . = no result given; [ ] = dose if it differs, or a comment. Compounds with a hit are over-represented: about 10% of the library has one in this group of screens. Unless noted, the call rests on the fitted dose curve; in most records, active means well fitted curve in the direction sought with a large enough effect; inconclusive means small, poorly fitted or top-dose-only effect, or another doubt; inactive means no such curve, though single readings can be large; an effect the other way counts as inactive or inconclusive.
SMILES,L3MBTL1 block,HP1b binding inh,G9a inh-1,JMJD2A Tudor inh,BAZ2B inh,GLS inhibitor,G9a inh-2,others
COc1ccc(N2CCN(CC(=O)Nc3cc(C)on3)CC2)cc1,0%,?,1.8µM*,2.8µM*,20µM*,56%,1.6*,
COc1ccc(CC(=O)Nc2cc(NC(=O)Cc3ccc(OC)c(OC)c3)cc(C(=O)O)c2)cc1OC,9%,17%,.,-18%,?,-14%,.,
Cc1sc2ncn(CC(=O)N3CCN(c4cccc(Cl)c4)CC3)c(=O)c2c1S(=O)(=O)N1CCC(C)CC1,.,25%,-5%[59 µM],-20%,-10%,0%,.,
Cn1c(SCC(=O)NC2CCCCC2)nnc1-c1cccc(N)c1,-13%,29%,1.6µM*,-6%,7%,1%,2.8*,
O=C1CN(C(=O)c2ccc(Cl)cc2Cl)C(c2ccc(F)cc2)c2cc(F)ccc2N1 (configuration not stated),.,6%,-17%[59 µM],-26%,-15%,-10%,.,
O=C(O)CCC(=O)Nc1ccc(N2CCCCCC2)cc1,-7%[11.4 µM],7%,0.89µM*,-35%,?,47%,0.71*,
Cc1nnc(NC(=O)CC(C)c2ccccc2)s1 (configuration not stated),5%,32%,.,8%,8%,3%,.,
COc1cc(CNc2ccc(N3CCCC3)cc2)ccc1OCc1ccccc1,?,?,?,35µM*,13µM*,24%,2.5*,
O=S(=O)(c1ccc(Cl)cc1)c1nc(-c2ccccc2)oc1N1CCN(c2ccccc2)CC1,.,-14%,-23%[59 µM],-31%,?,-2%,.,
Cc1ccc(OCCn2c(C)nc3ccccc32)cc1,-1%,22%,10%,-12%,-8%,1%,.,
C#CCOCCOCCOCCNc1nc(N2CCN(C(=O)[C@H](CO)n3cc([C@@H](N)C(C)C)nn3)CC2)nc(N2CCN(C(=O)[C@H](CCC(=O)O)n3cc([C@@H](N)CCCCN)nn3)CC2)n1,-3%,43%,.,?,.,2%,.,
Cc1cccc(C)c1NC(=O)C(c1ccccc1)N1CCC2(CC1)OCCO2 (configuration not stated),.,14%,.,-1%,.,5%,.,
CCOc1cc2[nH]c(=O)n(CCCC(=O)N3CCN(c4ccc(OC)cc4)CC3)c(=O)c2cc1OCC,.,10%,-34%[59 µM],-17%,-2%,11%,.,
CN(Cc1ccccc1)C(=O)c1ccc(CSc2nc3cccnc3n2Cc2ccccc2)cc1,.,21%,-22%[59 µM],-32%,-12%,32%,.,
COc1ccc(CNc2nc(N)nc3nc[nH]c23)cc1,.,21%,.,-9%,.,.,.,
COc1ccc(C(=O)Nc2ccc(N3CCCC3)cc2)cc1,.,?,1.6µM*,-4%[11.4 µM],-38%,-6%,1.3*,
Cc1ccc(CNC(=O)CCN2C(=O)C(C)Oc3ccc(C)cc32)cc1 (configuration not stated),.,19%,10%[59 µM],-5%,11%,3%,.,
COc1ccc(C(=O)Nc2ccc(N3CCCC3)cc2)cc1OC,-15%,-1%,2.5µM*,?,?,.,2.5*,
Oc1ccc(COCc2ccccc2)c2cccnc12,8.9µM*,45%,23%[12.7 µM],?,28µM*,0%,.,JMJD2E inh=23µM*;FDH inh=-36%;JMJD2E MALDI inh=25*
COCCn1c(C)cc(O)c(C(c2ccccc2OC)N2CCN(c3ccccc3)CC2)c1=O (configuration not stated),.,41%[57 µM],?,-1%,11%,40%,.,
O=C1NC(=S)S/C1=C\c1cc(Cl)ccc1Cl,.,-34%,.,?,.,42%,.,
O=C(C1CCCO1)N1CCN(Cc2c(O)ccc3ccccc23)CC1 (configuration not stated),.,-32%,1.4µM*,79µM*,5%,31%,0.36*,
CCN(CC)S(=O)(=O)c1cccc(C(=O)Nc2ccccc2C(=O)Nc2ccc(OC)cc2)c1,.,26%,-22%[59 µM],-7%,0%,3%,.,
Cc1cc(C)c(Cn2cnc3nc4c(cc3c2=O)CCCC4)c(C)c1,.,11%[57 µM],0%[59 µM],-21%,-15%,0%,.,
CCc1ccc2c(c1)CCCN2C(=O)c1ccccc1C(=O)O,.,25%,?,?,56µM*,-2%,?,
SMILES,L3MBTL1 block,HP1b binding inh,G9a inh-1,JMJD2A Tudor inh,BAZ2B inh,GLS inhibitor,G9a inh-2,others
c1ccc(-c2ccc(N3CCCC4(CCNCC4)C3)cc2)cc1,.,.,-46%[12.7 µM],.,.,.,.,RGS4 inh=27*
O=C(CN1C(=O)C2(SCC(=O)N2c2cccc(Cl)c2)c2ccccc21)NCc1ccccc1 (configuration not stated),.,25%,-2%[59 µM],-12%,3%[57.1 µM],1%,.,
Oc1ccc(NCc2ccccc2OCc2ccccc2)cc1,?,?,1.8µM*,56µM*,28µM*,?,5.8*,
Cc1nn(-c2ccccc2)c2ncc(C(=O)c3cc(Cl)ccc3O)cc12,-1%,-7%,0.79µM*,?,?,-3%,11*,
O=S(=O)(c1ccc(Cl)cc1)N1CCN(Cc2c[nH]c3ccccc23)CC1,.,26%,-32%[59 µM],3%,-36%,.,.,
CCCC(=O)Nc1cc(OC)c(OC)cc1C(=O)O,.,31%,5%[59 µM],5%,2%,1%,.,
CC(C)OCc1ccc(C(=O)N2CCN(S(=O)(=O)c3ccc(Br)s3)CC2)cc1,1%,58%,?,0%,-5%,0%,45*,
O=c1[nH]c2cc3c(cc2cc1CN(Cc1cccs1)Cc1nnnn1Cc1ccco1)OCCO3,?,-24%,?,?,.,6%,.,RGS4 inh=9.5*
Nn1c(SCC(=O)Nc2cccnc2Cl)nnc1-c1ccccc1,3%,?,?,20µM*,7%,-24%,0.8*,
O=C1CC(c2ccccc2)Cc2[nH]c(=O)c(-c3nc(-c4ccc(F)cc4)cs3)cc21 (configuration not stated),.,31%,0.63µM*,22µM*,13µM*,5%,2.5*,
COc1ccc(NS(=O)(=O)c2ccc(N/N=C/c3ccc(N4CCOCC4)cc3)c([N+](=O)[O-])c2)cc1,-3%,-6%,-17%[59 µM],-6%,?,-3%,.,
